Bioassay records (PubChem)
Shown are actives, neighbours in structure and some others; about 3.4% of the full set was active somewhere.
H9c2 protect: cardioprotection against H2O2-induced cell death, primary screen, uHTS, H9c2 cells, ATPLite luminescence. H9c2 cardiomyocytes, H2O2 injury protection, 2 h. protection from H2O2 cell death, % at 20 µM. hit rate 0.63% among 360,000. AID 588492, 2011;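 active = compounds giving at least 50% protection of heart cells from peroxide-induced death in the single-dose screen, raw or plate-pattern-corrected value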
NR2F2 inh: NR2F2 transcriptional activity inhibitors, primary screen, cell-based, luciferase reporter, HEK293T, luminescence. COUP transcription factor 2 (Homo sapiens), P24468. HEK293T NGFI-A luciferase reporter. inhibition, % at 8.6 µM. hit rate 0.7% among 370,000. AID 686940, 2013;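 active = inhibition above a per-plate cutoff, mean inhibition of test wells between control levels plus 3 SD, cut at about 38% in these data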;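 note: cells cotransfected with COUP-TFII expression vector driving the NGFI-A reporter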
Target sequence (P24468 whole entry, looked up): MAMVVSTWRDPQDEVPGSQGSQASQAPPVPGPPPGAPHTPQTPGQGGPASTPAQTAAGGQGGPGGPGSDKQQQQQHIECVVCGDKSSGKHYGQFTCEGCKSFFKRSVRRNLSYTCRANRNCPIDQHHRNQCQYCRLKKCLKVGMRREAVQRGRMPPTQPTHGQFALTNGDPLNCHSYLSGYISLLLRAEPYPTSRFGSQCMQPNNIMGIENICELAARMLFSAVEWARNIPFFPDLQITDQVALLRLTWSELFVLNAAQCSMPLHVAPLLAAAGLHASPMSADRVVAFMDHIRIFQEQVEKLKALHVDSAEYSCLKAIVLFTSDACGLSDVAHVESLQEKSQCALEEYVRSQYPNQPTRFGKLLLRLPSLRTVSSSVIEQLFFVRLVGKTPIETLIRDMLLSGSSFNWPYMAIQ
FXN GAA850 act: FXN promoter activators, primary screen, cell-based, luciferase luminescence, HEK293 lucGAA850; HEK293 lucGAA850 FXN promoter luciferase reporter, 24 h; percent of 10 µM SAHA response; activation, % at 6 µM; hit rate 0.56% among 360,000; AID 540364, 2011;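 active = activation above the average of all compounds screened plus 3 SD, cutoff fixed separately per campaign, cut at about 7.5% in these data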
GalR3 antag: GalR3 antagonists in HEK293 cells, primary screen, cell-based, fluorescence readout. Galanin receptor type 3 (Homo sapiens), O60755. HEK293 GalR3-CNG cAMP membrane potential fluorescence; galR3 body fused to GalR1 C-terminus. inhibition, % at 3 µM. hit rate 0.44% among 360,000. AID 651719, 2012;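 active = inhibition above the screen-wide average plus 3 SD, cut at about 13% in these data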;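 note: forskolin and galanin both at EC90 stimulate the cells; cAMP rise reported by CNG channel membrane potential dye signal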
Target sequence (O60755 1-299 limits assumed): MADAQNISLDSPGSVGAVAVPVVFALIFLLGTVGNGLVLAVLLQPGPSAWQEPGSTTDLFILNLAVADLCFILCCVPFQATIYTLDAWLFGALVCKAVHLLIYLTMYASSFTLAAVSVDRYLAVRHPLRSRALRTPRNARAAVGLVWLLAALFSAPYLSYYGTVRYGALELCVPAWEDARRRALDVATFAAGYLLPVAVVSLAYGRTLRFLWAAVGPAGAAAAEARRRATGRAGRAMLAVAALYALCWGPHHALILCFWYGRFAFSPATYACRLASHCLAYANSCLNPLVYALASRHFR
Gli-Sufu block: Gli-Sufu pathway antagonists, primary screen, luciferase luminescence, Sufu-KO-LIGHT cells, uHTS; Sufu-KO-LIGHT fibroblasts, Gli luciferase reporter luminescence; inhibition, % at 5 µM; hit rate 0.74% among 340,000; AID 588413, 2011;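 active = inhibition above about 55%, limit read from the data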
SMARCA2 activ: SMARCA2 (BRM) function activators, primary screen, cell-based, luminescence, high throughput. MG213 cells, MMTV-luciferase reporter, dexamethasone, overnight. activation, % at 9.1 µM. hit rate 1% among 370,000. AID 652017, 2013; in the data active = activation above about 7.8%
SMARCA2 act conf: SMARCA2 (BRM) function activators, confirmation, cell-based, luminescence, triplicate; shares compounds with SMARCA2 activ; MG213 cells, MMTV-luciferase with dexamethasone, overnight; MG213 cells expressing E1A, Rb sequestered; DMSO wells 0%, reference activator 100%; activation, % at 9.1 µM; hit rate 30% among 3,500; AID 652260, 2013;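 active = activation above its plate's cutoff, the mean activation of tested wells plus 3 SD, cut at about 7.9% in these data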
VP16 Luc act: GAL4-VP16 luciferase reporter activation, counter-screen for SMARCA2 (BRM) activator project, cell-based, pG5luc, luminescence, high throughput; activation, % at 9.1 µM; shares compounds with SMARCA2 activ; hit rate 41% among 3,500; HEK293 GAL4-VP16 pG5luc reporter; scaled: DMSO wells 0%, SAHA wells 100%; AID 686939, 2013;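 active = activation above the solvent-only control well mean plus 3 SD, averaged across control plates, cut at about 5.2% in these data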
Of the large screens only hits and unclear results are named; the others gave an inactive call (follow-up assays come after a bar, where shown).

CN1CCN(C(=O)c2cn(C)c3ccc(S(=O)(=O)N(C)C4CCCCC4)cc3c2=O)CC1	SMARCA2 activ 8.5 | SMARCA2 act conf inactive | VP16 Luc act inactive
CCN(CC)S(=O)(=O)c1ccc(NC(=O)c2ccccn2)cc1	SMARCA2 activ 9.8 | SMARCA2 act conf inactive | VP16 Luc act 8.5
CCOc1cc2c(cc1OC)C(NC(=O)C(F)(F)F)CC2=O (centres undefined)	none
CCNS(=O)(=O)c1ccc(C)c(-n2cnnn2)c1C	none
O=C(C[n+]1cc(-c2ccc(Cl)cc2)n2c1CCCCC2)c1ccccc1	none
CCN(CC)CCOc1nc(C)nc2c1oc1ccccc12	SMARCA2 activ 8.5 | SMARCA2 act conf inactive | VP16 Luc act inactive
CCCCCCN[C@H]1CCC2C3CC=C4C[C@@H](O)CC[C@]4(C)C3CC[C@@]21C (some centres undefined)	SMARCA2 activ 11 | SMARCA2 act conf 9.7 | VP16 Luc act inactive
O=C(COc1cc(Cl)c(Cl)cc1Cl)Nc1cccc(O)c1	none
CCCCn1nc(C(=O)N(C)C2CCCCC2)c2ccccc2c1=O	none
COc1ccc(CCNC(=O)c2cnn(-c3ccccc3)c2N)cc1OC	none (no result: H9c2 protect, FXN GAA850 act, GalR3 antag, Gli-Sufu block)
O=C(O)Cn1ncc2ccccc2c1=O	none
CS(=O)CC(O)(c1ccc(F)cc1)C1CC1 (centres undefined)	none (no result: Gli-Sufu block)
Cc1nn(C)cc1CNC(=O)Nc1ccc(Cl)c(Cl)c1	SMARCA2 activ 8.0 | SMARCA2 act conf inactive | VP16 Luc act 6.9
CCc1ccc(-c2nc(CN3CCC(C(=O)N4CCN(c5ccccn5)CC4)CC3)c(C)o2)cc1	none
Cc1ccc(CSc2nn3c(=O)c(C)nnc3s2)cc1	SMARCA2 activ 8.6 | SMARCA2 act conf inactive | VP16 Luc act inactive
O=C(Nc1ccccc1Cl)c1ccc2nccnc2c1	none
CCn1cc(C2Nc3ccccc3C(=O)N2O)c(C)n1 (centres undefined)	none
COc1ccc(C2=NN(C(=O)CN3CCOCC3)C(c3nc4ccccc4[nH]3)C2)cc1 (centres undefined)	SMARCA2 activ 11.1 | SMARCA2 act conf inactive | VP16 Luc act 7.6
O=C(O)CNC(=S)N(Cc1ccc(F)cc1)C1CCCCC1	none
O=c1c2ccccc2nc2n1C(CSc1ccccc1)CS2 (centres undefined)	none
Cc1sc(NC(=O)c2ccc(Br)s2)c(C(N)=O)c1C	SMARCA2 activ 9.1 | SMARCA2 act conf inactive | VP16 Luc act 9.6
CCOCC(=O)NC1CCc2cc(OC)c(OC)c(OC)c2-c2ccc(SC)c(=O)cc21 (centres undefined)	none
Cc1ccc(C(=O)C2CCN(CC(=O)N3CC(C)CC(C)C3)CC2)cc1 (centres undefined)	none (no result: H9c2 protect, FXN GAA850 act, GalR3 antag, Gli-Sufu block)
COc1ccc(C(NC(=O)C2CCN(CCOc3ccc(Cl)cc3Cl)CC2)c2ccccn2)cc1 (centres undefined)	none (no result: Gli-Sufu block)
Cn1c(N)c(C(=O)CCc2ccccc2)c(=O)n(C)c1=O	SMARCA2 activ 8.1 (no result: H9c2 protect, FXN GAA850 act, Gli-Sufu block) | SMARCA2 act conf 17 | VP16 Luc act 5.8
COc1ccc(Nc2ncnc3ccccc23)c(OC)c1	SMARCA2 activ 9.0 | SMARCA2 act conf inactive | VP16 Luc act inactive
O=C(Nc1ccccc1Cl)c1cc2ccccc2o/c1=N\O	SMARCA2 activ 10.9 | SMARCA2 act conf 15.4 | VP16 Luc act 16.2
COc1ccc(OC)c(NC(=O)CCN2CCN(c3ccccc3F)CC2)c1	none
CCc1ccc(NC(=O)C(=O)NCC2CCCO2)cc1 (centres undefined)	SMARCA2 activ 11 | SMARCA2 act conf inactive | VP16 Luc act 16
C=C(c1ccc(OC)cc1)c1ccc(OC)cc1	SMARCA2 activ 9.3 | SMARCA2 act conf inactive | VP16 Luc act inactive
COC(=O)[C@H](Cc1ccccc1)N(Cc1cn(Cc2ccccc2)nn1)S(=O)(=O)c1ccccc1Br	none (no result: H9c2 protect, FXN GAA850 act, GalR3 antag, Gli-Sufu block)
Cc1nnc(N/N=C/c2ccc(-c3ccccc3F)o2)n1N	SMARCA2 activ 12 | SMARCA2 act conf inactive | VP16 Luc act 9.2
Cc1cccc(-n2[nH]c3c4c(ccc3c2=O)C(=O)c2ccccc2C4=O)c1	SMARCA2 activ 8.3 | SMARCA2 act conf inactive | VP16 Luc act inactive
CN1CCC(=NNC(=O)C(=O)Nc2ccccc2)CC1	SMARCA2 activ 8.2 | SMARCA2 act conf inactive | VP16 Luc act inactive
Cc1cccc(/C=N/Nc2nncc3ccccc23)c1	SMARCA2 activ 12 | SMARCA2 act conf 14 | VP16 Luc act 8.8
CCS(=O)(=O)Nc1ccc2c(c1)C(=O)N(C)[C@@H]1CC[C@H](CC(=O)OC)O[C@H]1CO2	none (no result: H9c2 protect, FXN GAA850 act, GalR3 antag, Gli-Sufu block)
C=CCN(CC=C)C(=S)NC(=O)c1ccc(-c2ccccc2)cc1	SMARCA2 activ 8.0 | SMARCA2 act conf inactive | VP16 Luc act inactive
Cc1cc(C)n2c(NC3CCCC3)c(-c3cc4ccccc4o3)nc2n1	SMARCA2 activ 8.6 (no result: H9c2 protect, FXN GAA850 act, Gli-Sufu block) | SMARCA2 act conf 8.0 | VP16 Luc act 6.7
ClCCn1cnc2c(SCc3ccccc3)ncnc21	SMARCA2 activ 8.0 | SMARCA2 act conf inactive | VP16 Luc act 5.2
COc1cccc(-c2onc3ccc(C(C)=O)cc23)c1	SMARCA2 activ 8.4 | SMARCA2 act conf inactive | VP16 Luc act inactive
COc1cccc(/C=C2\SC(=S)N(CCC(=O)N3CCCCC3CCO)C2=O)c1 (centres undefined)	none
CCCc1cc(=O)[nH]c(SCC(=O)Nc2ccc([N+](=O)[O-])cc2C#N)n1	none
Fc1cc(F)c(CSc2nnc(-c3cccnc3)n2Cc2ccccc2)cc1F	none (no result: H9c2 protect, FXN GAA850 act, GalR3 antag, Gli-Sufu block)
COC(=O)CCC(=O)N1CCC(Oc2cccc(C(=O)NCc3ccccn3)c2)CC1	SMARCA2 activ 8.3 (no result: Gli-Sufu block) | SMARCA2 act conf inactive | VP16 Luc act inactive
Cn1ccnc1SCC(=O)N1CCc2ccccc21	SMARCA2 activ 8.2 | SMARCA2 act conf 11 | VP16 Luc act 8.7
COCc1cc(C)nc(SCC(=O)Nc2ccc(C)c(C)c2)c1C#N	SMARCA2 activ 8.1 | SMARCA2 act conf inactive | VP16 Luc act inactive
Cc1ccc(OCCC(=O)N(CC(=O)Nc2ccccc2C(F)(F)F)Cc2ccco2)cc1	none
N#CC1(NC(=O)COC(=O)/C=C/c2ccc3ccccc3n2)CCCCC1	SMARCA2 activ 9.4 | SMARCA2 act conf 8.3 | VP16 Luc act inactive
COc1cc(NC(=O)C/C(C)=N/NC(=O)C(OC)c2ccccc2)c(OC)cc1Cl (centres undefined)	none
